GAA spleen mod – qHTS Assay for Inhibitors and Activators of Human alpha-Glucosidase From Spleen Homogenate; Lysosomal alpha-glucosidase (Homo sapiens), P10253; human spleen homogenate, 4-MU-alpha-glucoside fluorescence; Potency, µM (titrated, usually from 79.9 µM), without a hit: at the top dose activity change, negative = inhibition, actives largely listed as inhibitors; 240,000 tested, 0.006% active;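 note: potency is the fitted concentration of half-maximal effect; 0% = enzyme with vehicle and -100% = no enzyme basal signal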
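Enzyme source: human spleen homogenate, 1 ug/well. Buffer 50 mM citric acid/K phosphate pH 5.0, 0.01% Tween-20. 4-MU-alpha-glucoside 1 mM; 37 C x 40 min; NaOH/glycine stop; fluorescence.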
GLA spleen mod – qHTS Assay for Inhibitors and Activators of Human alpha-Galactosidase From Spleen Homogenate; Potency, µM (top dose mostly 80 µM), for inactives: top-dose activity change, negative = inhibition, usual class: inhibitors; 240,000 tested, 0.008% active; AID 2107, 2009; human spleen homogenate, 4MU-alpha-Gal fluorescence, 40 min; Alpha-galactosidase A (Homo sapiens), P06280;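 note: potency is the fitted concentration of half-maximal effect; 0% = enzyme with vehicle and -100% = no enzyme basal signal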
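Human spleen homogenate (1 ug) was the enzyme source, with 4-methylumbelliferyl-alpha-D-galactopyranoside (1 mM final) in pH 5.0 citrate buffer with 0.01% Tween-20. Compounds were titrated; after 40 min at 37C, NaOH/glycine stop, 4-MU fluorescence read; AC50 from Hill fits.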
GAA glycogen mod – qHTS Assay for Inhibitors and Activators of Human alpha-Glucosidase Cleavage of Glycogen; recombinant GAA, glycogen substrate, Amplex Red glucose oxidase fluorescence; Potency, µM (titrated, usually from 76.4 µM), inactives show at the top dose activity change, negative = inhibition, usual class: inhibitors; 300,000 tested, 0.38% active; AID 2100, 2009;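 note: potency is the fitted concentration of half-maximal effect; 0% = full enzyme reaction and -100% = no-enzyme basal signal; the screen sought inhibitors and activators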
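Recombinant human alpha-glucosidase (4 nM final) hydrolysed bovine liver glycogen (30 ug) for 40 min at 37 C in pH 5.0 citrate/phosphate with 0.01% Tween-20. Released glucose detected by glucose oxidase/Amplex Red, Ex 573/Em 610 nm. Compounds up to 77 uM; AC50 from Hill fits.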
GAA inh – qHTS Assay for Inhibitors of Human alpha-Glucosidase as a Potential Chaperone Treatment of Pompe Disease. AID 1466, 2008. purified human GAA, 4-MU-alpha-glucoside fluorescence. Potency, µM (top dose mostly 76.9 µM), for the others: top-dose activity change, negative = inhibition, most hits filed as inhibitors. 200,000 tested, 0.005% active. Lysosomal alpha-glucosidase (Homo sapiens), P10253;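 note: potency is the fitted concentration of half-maximal effect; plate controls were uninhibited enzyme wells for no effect and no-enzyme background for full effect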
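Compounds are titrated up to 77 uM against 4 nM human enzyme. Substrate 4-methylumbelliferyl-alpha-D-pyranoside (400 uM) reacts 20 min at room temperature in pH 5.0 buffer; liberated 4-methylumbelliferone is read at 440 nm.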
GLA inh pH 4.5 – qHTS Assay for Inhibitors of Human alpha-Galactosidase at pH 4.5. 230,000 tested, under 10 active. purified enzyme, 4-MU-alpha-Gal fluorescence, pH 4.5. activity change, negative = inhibition, % at 105 µM. Alpha-galactosidase A (Homo sapiens), P06280;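 note: 0% = full activity with enzyme and -100% = basal without enzyme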
Target sequence (P06280 whole entry, looked up): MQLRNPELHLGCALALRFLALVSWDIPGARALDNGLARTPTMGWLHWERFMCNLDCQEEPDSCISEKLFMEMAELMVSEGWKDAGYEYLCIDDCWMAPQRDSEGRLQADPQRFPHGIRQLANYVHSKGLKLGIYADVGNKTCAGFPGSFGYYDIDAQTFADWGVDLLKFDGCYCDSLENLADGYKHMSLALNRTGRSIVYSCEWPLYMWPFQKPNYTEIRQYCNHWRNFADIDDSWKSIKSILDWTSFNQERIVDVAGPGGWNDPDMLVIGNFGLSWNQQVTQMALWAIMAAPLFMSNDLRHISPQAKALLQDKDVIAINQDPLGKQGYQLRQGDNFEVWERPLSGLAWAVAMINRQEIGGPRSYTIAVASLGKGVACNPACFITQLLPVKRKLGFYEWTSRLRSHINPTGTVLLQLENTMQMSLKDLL
The depositor's hits bear a star; [ ] = another dose, or the depositor's remark. The full list was thinned out, with hits kept by preference. Calls come from the whole dose curve; as a rule, active = well fitted curve in the direction sought with a large enough effect; inconclusive = small, poorly fitted or top-dose-only effect, or another doubt; inactive = no such curve, though single readings can be large; an effect the other way counts as inactive or inconclusive.

How did c1cc(C(c2nnnn2C2CCCC2)N2CCOCC2)ccn1 (centres undefined) do in these assays?
GAA spleen mod: -2.0%; GLA spleen mod: -2.0%; GAA glycogen mod: -4.1%; GAA inh: 1.6%; GLA inh pH 4.5: -6.9

How did COc1ccc(OC)c(Cc2nnc(CCC(=O)NCc3ccc(C)s3)o2)c1 do in these assays?
GAA spleen mod: -3.1%; GLA spleen mod: -3.0%; GAA glycogen mod: 10µM*; GAA inh: 3.4%; GLA inh pH 4.5: 2.5

How did COc1ccc(OC)c(C2=Nn3c(nnc3-c3ccccc3O)SC2)c1 do in these assays?
GAA spleen mod: 10.5%; GLA spleen mod: 9.6%

What do the screens show for `CC1(C)CC(=O)C=C(NNC(=O)c2ccccc2O)C1`?
GAA spleen mod: 1.6%; GLA spleen mod: 0.1%; GAA glycogen mod: 44.7µM*; GAA inh: -11.1%; GLA inh pH 4.5: 0.4

Results for CC1(C)CC1C(=O)N/C(=C/CCCCSCC(N)C(=O)O)C(=O)O (centres undefined) ?
GAA spleen mod: 1.7%; GLA spleen mod: -0.6%

How did O=C1CCCC2=C1C(c1cccs1)Nc1ccc3ncccc3c12 (centres undefined) do in these assays?
GAA spleen mod: -3.0%; GLA spleen mod: -8.1%; GAA glycogen mod: 9.4%; GAA inh: -1.2%; GLA inh pH 4.5: 1.0

How did Cc1cccc(C(=O)NNC2=CC(=O)CC(C)(C)C2)c1O do in these assays?
GAA spleen mod: -6.2%; GLA spleen mod: -8.0%; GAA glycogen mod: 7.94µM*; GLA inh pH 4.5: -16.5

How did Cc1nnsc1C(=O)NNS(=O)(=O)c1cc(C(F)(F)F)cc(C(F)(F)F)c1 do in these assays?
GAA spleen mod: 7.3%; GLA spleen mod: 5.7%; GAA glycogen mod: inconclusive; GAA inh: 4.1%; GLA inh pH 4.5: -6.1

Results for Cc1cc(C)n2c(Nc3ccc4c(c3)OCCO4)c(-c3ccc(C)o3)nc2n1 ?
GAA spleen mod: -14.7%; GLA spleen mod: 3.8%; GAA glycogen mod: 18.4%; GAA inh: -10.6%; GLA inh pH 4.5: -5.3

How did NCC(=O)N[C@@H](CCCN=C(N)N)C(=O)NCC(=O)N[C@@H](CC(=O)O)C(=O)N[C@@H](CO)C(=O)N1CCC[C@H]1C(=O)O do in these assays?
GAA spleen mod: 0.1%; GLA spleen mod: -6.7%

What do the screens show for `CCCCn1cc[n+](C)c1`?
GAA spleen mod: -6.6%; GLA spleen mod: 2.0%

Results for Cc1cc(OCCn2cc(/C(N)=N/O)c3ccccc32)ccc1Cl ?
GAA spleen mod: -20.2%; GLA spleen mod: 1.8%; GAA glycogen mod: 17.8µM*; GAA inh: -4.8%; GLA inh pH 4.5: 2.3

Results for COc1ccc(OC)c(Cc2nnc(CCC(=O)NC(C3CC3)C3CC3)o2)c1 ?
GAA spleen mod: -1.9%; GLA spleen mod: -7.8%; GAA glycogen mod: 11.5%; GAA inh: 0.7%; GLA inh pH 4.5: 2.3

How did CCOC(=O)CNc1c(-c2ccc(OC)cc2)nc2ccc(Cl)cn12 do in these assays?
GAA spleen mod: -1.9%; GLA spleen mod: 1.4%; GAA glycogen mod: inconclusive; GAA inh: 1.5%; GLA inh pH 4.5: -1.5

What do the screens show for `O=C1CCCC2=C1C(c1ccc(O)c(O)c1)Nc1ccc3ncccc3c12` (centres undefined)?
GAA spleen mod: -2.1%; GLA spleen mod: 5.8%; GAA glycogen mod: 2.82µM*; GAA inh: -2.2%; GLA inh pH 4.5: -4.7

Results for CSCC[C@H](NC(=O)[C@H](CC(C)C)NC(=O)CCNC(=O)[C@@H](NC(=O)[C@H](Cc1ccccc1)NC(=O)[C@H](CO)NC(=O)[C@@H](N)CC(=O)O)C(C)C)C(N)=O ?
GAA spleen mod: 4.9%; GLA spleen mod: -9.1%

What do the screens show for `COc1ccc(NC(=S)N(CCc2c(C)[nH]c3ccc(C)cc23)Cc2ccco2)cc1`?
GAA spleen mod: -7.5%; GLA spleen mod: -13.0%; GAA glycogen mod: -20.4%; GAA inh: -4.5%; GLA inh pH 4.5: -4.1

Results for Cc1ccc2nc(-c3ccc(C)o3)c(Nc3ccc4c(c3)OCCO4)n2c1 ?
GAA glycogen mod: 6.31µM*

What do the screens show for `COCCCNC(=S)NNC(=S)Nc1ccccc1`?
GAA spleen mod: -1.9%; GLA spleen mod: 1.7%; GAA glycogen mod: 6.26µM*; GAA inh: -2.2%; GLA inh pH 4.5: -5.0

What do the screens show for `COc1cc2c3cc1Oc1c(OC)c(OC)cc4c1[C@@H](Cc1ccc(OC(=O)c5ccc([N+](=O)[O-])cc5)c(c1)Oc1ccc(cc1)C[C@@H]3N(C)CC2)N(C)CC4`?
GAA spleen mod: 1.6%; GLA spleen mod: -9.1%

Results for Cc1ccc(-c2nc3ccccn3c2Nc2ccccc2)o1 ?
GAA spleen mod: 8.6%; GLA spleen mod: 29.5%; GAA glycogen mod: 7.94µM*; GAA inh: 6.5%; GLA inh pH 4.5: 4.6

How did CC(=O)OCC1OC(c2ccc3c(c2)OCO3)C=CC1OC(C)=O (centres undefined) do in these assays?
GAA spleen mod: 4.0%[17.4 µM]; GLA spleen mod: -3.2%[17.5 µM]

How did CC(C)c1onc(-c2c(Cl)cccc2Cl)c1COc1ccc(/C=C/c2cccc(C(=O)O)c2)c(Cl)c1 do in these assays?
GAA spleen mod: 7.0%; GLA spleen mod: 11.3%

How did Cn1c(=O)c2sccc2n2c(CCCC(=O)Nc3ccc(F)c(F)c3)nnc12 do in these assays?
GAA glycogen mod: 2µM*

How did c1csc(-c2nc3ccccn3c2Nc2ccc3c(c2)OCCO3)c1 do in these assays?
GAA glycogen mod: 12.6µM*

How did Cc1cc(C)nc(Nc2cccc(C(F)(F)F)c2)n1 do in these assays?
GAA glycogen mod: -5.4%[76.3 µM]

How did CCOC(=O)c1c(C)[nH]c(NC(=O)Nc2c(C)n(C)n(-c3ccccc3)c2=O)c1C do in these assays?
GAA spleen mod: -19.9%; GLA spleen mod: 1.3%; GAA glycogen mod: 31.6µM*; GAA inh: -3.8%; GLA inh pH 4.5: -2.9

How did Oc1ccc2[nH]ccc2c1 do in these assays?
GAA spleen mod: -15.4%; GLA spleen mod: 19.9%; GAA glycogen mod: 14.1µM*; GAA inh: -2.1%; GLA inh pH 4.5: -4.7

How did CCOc1cc(/C=C2/NC(=O)N(Cc3ccccc3F)C2=O)ccc1O do in these assays?
GAA spleen mod: -17.3%; GLA spleen mod: 5.3%; GAA glycogen mod: 5.62µM*; GAA inh: 1.2%; GLA inh pH 4.5: -7.9

How did Cc1nc(NS(=O)(=O)c2ccccc2)sc1NC(=O)OCCN(C)C do in these assays?
GAA spleen mod: -4.6%; GLA spleen mod: 1.2%; GAA glycogen mod: 25.1µM*; GAA inh: -5.2%; GLA inh pH 4.5: 2.7

Results for Cc1[nH]c2ccccc2c1NC(=O)CN1CCN(c2cccc(C(F)(F)F)c2)CC1 ?
GAA spleen mod: -0.3%; GLA spleen mod: 4.8%; GAA glycogen mod: -12.3%; GAA inh: -1.5%; GLA inh pH 4.5: -4.9

Bioassay records (PubChem BioAssay)
